Luciferase inh – Firefly luciferase inhibition profiling of diverse chemical library using quantitative high-throughput screening | Potency, µM (top dose mostly 115 µM), usual class: inhibitors | 76,000 tested, 2.5% active | AID 1347043, 2019 | Luciferin 4-monooxygenase (Photinus pyralis), P08659 | purified P. pyralis luciferase, luminescence, biochemical; further: nearly all actives have a fitted effect of over 65% in size
Target sequence (P08659 whole entry, looked up): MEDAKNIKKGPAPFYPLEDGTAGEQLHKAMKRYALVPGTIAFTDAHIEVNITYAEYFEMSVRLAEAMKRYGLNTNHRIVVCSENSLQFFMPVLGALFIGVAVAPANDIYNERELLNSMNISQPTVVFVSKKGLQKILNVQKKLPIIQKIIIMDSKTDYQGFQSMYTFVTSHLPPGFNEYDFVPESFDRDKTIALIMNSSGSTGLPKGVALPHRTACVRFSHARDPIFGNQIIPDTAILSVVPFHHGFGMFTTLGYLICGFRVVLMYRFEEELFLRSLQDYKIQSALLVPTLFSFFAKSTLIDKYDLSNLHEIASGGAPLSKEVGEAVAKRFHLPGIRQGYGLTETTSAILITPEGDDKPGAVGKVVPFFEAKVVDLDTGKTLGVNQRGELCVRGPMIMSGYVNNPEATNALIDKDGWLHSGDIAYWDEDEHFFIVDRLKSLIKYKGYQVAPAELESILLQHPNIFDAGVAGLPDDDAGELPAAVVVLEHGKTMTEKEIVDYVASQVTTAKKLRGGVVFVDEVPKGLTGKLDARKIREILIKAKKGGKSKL
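Luminescence read by CCD imager after adding enzyme (10nM final) to wells holding compound, titrated in qHTS. Substrates 10uM each D-luciferin and ATP; buffer 50mM Tris acetate pH 7.5, 10mM Mg acetate, Tween-20, BSA.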
GPT2 inh – Primary qHTS assay for inhibitors of Glutamate pyruvate transaminase 2 (GPT2); Recombinant GPT2, coupled pyruvate oxidase/HRP Amplex Red fluorescence; Potency, µM (highest dose often 57.7 µM), most hits filed as inhibitors; 100,000 tested, 0.25% active; AID 1671188, 2021; further: nearly all actives have a fitted effect of over 60% in size
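Fluorescence read-out: pyruvate from GPT2 turnover coupled to pyruvate oxidase, HRP and Amplex Red (0.2mM ThPP, 0.2U/mL PO and HRP, 50uM Amplex final). Substrates 250uM a-KG, 2mM L-alanine; enzyme 10ng/uL; 30 min RT.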
hNpr1 antagonist – Natriuretic polypeptide receptor (hNpr1) antagonism - Primary qHTS; Atrial natriuretic peptide receptor 1 (Homo sapiens), P16066; HEK293 hNpr1 GloSensor cGMP, ANP-stimulated luminescence; Potency, µM (top dose mostly 46.3 µM), most hits filed as inhibitors; 76,000 tested, 1.6% active; AID 1347048, 2019; calls by dose curve; further: nearly all actives have a fitted effect of over 60% in size
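HEK293 cells stably expressing human Npr1 and cGMP GloSensor pGS-40F, loaded 2 h with 2% GloSensor reagent, given compound 30 min at room temperature. Luminescence read before and 20 min after 0.1 nM hNppA.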
3T3 cytotox – Cytotoxic Profiling in NIH 3T3 Cell Line of Diverse Libraries Using Quantitative High-Throughput Screening; Potency, µM (doses to about 96.7 µM), most hits filed as inhibitors; 94,000 tested, 4.3% active; AID 1345082, 2018; NIH 3T3 viability, CellTiter-Glo ATP luminescence, 48-72 h; further: nearly all actives have a fitted effect of over 55% in size
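NIH 3T3 cells at 400 cells/well received 23 nL of compound by pintool and were incubated 48 or 72 h at 37 °C. Viability was read as ATP-coupled CellTiter-Glo luminescence.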
HEK cytotox – Cytotoxic Profiling in HEK 293 Cell Line of Diverse Libraries Using Quantitative High-Throughput Screening; HEK 293 viability, ATP luminescence (CellTiter-Glo), 48-72 h; Potency, µM (titrated, usually from 115 µM), actives largely listed as inhibitors; 94,000 tested, 6.6% active; further: nearly all actives have a fitted effect of over 60% in size
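CellTiter-Glo luminescence (cellular ATP) was read after 48 or 72 hr of compound exposure at 37 degree Celsius. Cells were HEK 293 plated at 250 cells/well.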
A number is an active result; i = inactive; ? = inconclusive; nt = not tested or not shown; ! = a repeat was not active; [ ] = dose if it differs, or a comment. An excerpt weighted towards active compounds, which were near 10% of everything screened. Unless noted, the call rests on the fitted dose curve; in most records, active means well fitted curve in the direction sought with a large enough effect; inconclusive means small, poorly fitted or top-dose-only effect, or another doubt; inactive means no such curve, though single readings can be large; an effect the other way counts as inactive or inconclusive.

SMILES	Luciferase inh	GPT2 inh	hNpr1 antagonist	3T3 cytotox	HEK cytotox
Cc1cccc(Cn2nc3n(c2=O)CCCCC3)c1	i	i	i	i	i
O=C(Cc1c[nH]c2ncc(-c3cccnc3)cc12)NCCc1ccccc1	i	i	i	22µM	?
COCCNC(=O)C1CCCCN1Cc1ccc(-c2cccs2)cc1 (stereo not drawn)	nt	i	nt	?	40µM
COCc1cc(CNC(=O)C2(Oc3ccc(Cl)cc3)CCNCC2)[nH]n1	i	i[11.5 µM]	i	i	i
O=C(NCc1ccccc1Cl)c1cn2cc(-c3cccc(C(F)(F)F)c3)sc2n1	nt	i	nt	i	?
Cc1cccc(NC(=O)Nc2ccc(C)n(CC(=O)Nc3ccc(C)c(C)c3)c2=O)c1	i	i	i	31.6µM	28.2µM
Cc1ccc(NC(=O)N2CCC[C@H]2c2nc(-c3ccc(F)cc3)n[nH]2)cc1C	nt	i	nt	28.2µM	?
O=C(c1cc(=O)[nH]c2cc(F)ccc12)N1CCCC(CCc2ccc(F)cc2)C1 (stereo not drawn)	i	i[11.5 µM]	?	?	?
O=C(NCc1ccc2c(c1)OCO2)C1CCc2sc(C(=O)N3CCCCCC3)cc2C1 (stereo not drawn)	i	i	22µM	?	?
O=C1Cc2c(-c3ccccc3Oc3ccccc3)n[nH]c2CN1CCc1ccncc1	i	i	i	?	?
O=C(COc1ccccc1)N1CC2CC(C1)[C@H]1CCCC(=O)N1C2 (stereo partly drawn)	i	i	i	i	i
O=C(CNC(=O)c1ccc(-c2cnc3ccccc3c2)cc1)NCCc1cccc(F)c1	nt	i	nt	i	i
Cc1cnc(C2CCN(CC3CCCCC3)C2)n1Cc1ccccc1 (stereo not drawn)	nt	?	nt	20µM	22µM
Cc1noc(C)c1[S+](=O)([O-])N1CCn2c(nn(-c3cccc(Cl)c3)c2=O)C1	nt	i	nt	i	i
O=C(CN1CCCc2nc(-c3ccncc3)ncc2C1=O)NCC1CC1	i	i	i	i	i
CSc1ccc(-c2cccc(CN3CCC(NC(=O)c4cccc(Cl)c4)CC3)c2)cc1	nt	nt	nt	i	i
COc1ccc(CNC(=O)N2CCCC(Cc3noc(-c4ccncc4)n3)C2)cc1 (stereo not drawn)	i	i	i	i	?
CC(C)(C)c1cc(CC2(NCc3ccc(OC(F)(F)F)cc3)COC2)no1	i	?	i	112µM	?
CC(C)C(=O)N1Cc2ccccc2CC2(CCCN(CC3CCNC3)C2)C1 (stereo not drawn)	nt	i	nt	i	?
Cc1ccc(CN2C[C@H](O)C[C@H]2c2nc(-c3ccc(F)cc3)no2)cc1	i	i	i	?	?
CNCCNC(=O)C1CCN(c2nc(-c3ccccc3)nc3c2CCC3)CC1	i	i[11.5 µM]	i	?	?
O=C(C1CN(C2CCCCC2)C(=O)N1)N1CCc2ccccc2C1 (stereo not drawn)	nt	i	nt	?	25µM
Cn1nccc1OCc1cn2c(=O)n(C)cc(-c3cccc(OC(F)(F)F)c3)c2n1	i	i	i	?	89.1µM
Cc1coc2c1C(=O)C(=O)c1c-2ccc2c(C)cccc12	nt	2.2µM!	nt	nt	nt
COc1ccc(CN2CCC3(C2)C(=O)N(Cc2ccccc2)c2ccccc23)cc1 (stereo not drawn)	i	i	?	35µM	40µM
SMILES	Luciferase inh	GPT2 inh	hNpr1 antagonist	3T3 cytotox	HEK cytotox
CC(C)(N)C(=O)N1CCCC(N2CCN(Cc3ccc4c(c3)OCO4)CC2)C1 (stereo not drawn)	i	?	i	i	?
O=C1c2c(nc(COc3cccc(Cl)c3)n2Cc2ccccc2)NCCN1CC1CC1	i	i	i	?	100µM
Fc1ccc(Cc2nc3nccc(-c4ccc5c(c4)OCCCO5)n3n2)cc1	?	i	i	?	45µM
c1cc(-c2ccco2)cc(-c2nc(C3CCOC3)no2)c1 (stereo not drawn)	45µM	i	i	?	i
CN1c2cc(C(=O)Nc3ccc(Br)cc3)ccc2C(=O)N2CCCCC21 (stereo not drawn)	32µM	i	i	?	?
Cc1cc2ncc(C(=O)NCCc3ccccn3)cn2n1	nt	i	nt	i	i
O=C1Nc2ccccc2CC12CCN(Cc1ccccc1)CC2	i	i	i	i	i
O=C(Nc1cccc(Cl)c1)C1CCc2sc(C(=O)N3CCCC3)cc2C1 (stereo not drawn)	i	i	?	28µM	40µM
O=c1[nH]c(C2CCCN(Cc3ccc(F)cc3)C2)nn1-c1ccccc1 (stereo not drawn)	i	?	i	i	i
Cc1ccc(C2Cn3nnc(C(=O)N4CCN(C(=O)c5cccs5)CC4)c3CO2)cc1 (stereo not drawn)	i	i	i	?	i
CCCc1nc(-c2nc(C3CCOC3)no2)cs1 (stereo not drawn)	28.2µM	i	i	i	i
O=c1cc(N2CCOCC2)oc2c(NCC3CCOCC3)nccc12	i	i	i	28µM	i
c1cc(-c2cc(-c3ccncc3)c3cncn3c2)c2[nH]ncc2c1	i	i	i	i	i
OCC1CCN(Cc2cc3cc4c(cc3nc2-c2ccc(Cl)cc2)OCO4)CC1	32µM	i	i	?	?
O=C1c2cccn2CC(CNS(=O)(=O)c2ccccc2)N1Cc1ccccc1 (stereo not drawn)	i	i	i	i	i
COCCCNC(=O)c1cc(-c2ccc(Cl)cc2Cl)c2nncn2n1	nt	i	nt	?	i
CCCS(=O)(=O)N[C@H]1C[C@@H](c2nc(-c3ccc4c(c3)OCO4)no2)N(C)C1	45µM	i	i	i	?
CN(C)Cc1nnc(C2CC(NC(=O)c3ccc4scnc4c3)C2)n1C (stereo not drawn)	i	5.62µM!	i	i	i
CC1(O)CCCN(Cc2cc3cc4c(cc3nc2-c2ccc(Cl)cc2)OCO4)C1 (stereo not drawn)	32µM	i	i	?	?
COc1cc(CNC2CCCCCCC2)ccc1OCC(O)CN1CCSCC1 (stereo not drawn)	i	i	i	79µM	?
CSc1ccc(-c2cccc(C(=O)NCC(=O)NCc3ccc(C(F)(F)F)cc3)c2)cc1	nt	i	nt	?	44.7µM
COc1ccccc1CN1CCC(CN(CC(C)C)C(=O)C2C=CCN2)CC1 (stereo not drawn)	i	?	i	i	i
CC(O)c1cc2n(n1)CCCN(C(=O)Cn1nc3ccccc3n1)C2 (stereo not drawn)	i	i	i	i	i
Cc1ccc2c(n1)N(C)[C@H](CO)CCN(Cc1ccc(F)cc1)C2	i	i	i	i	i
O=C(NC[C@H]1Cn2c(-c3ccc(Cl)cc3)cnc2CO1)Nc1ccccc1	i	i	?	?	63.1µM
O=C(c1ccc2c(c1)OCO2)N1CCC2(CC1)N=C(c1ccccc1)NO2	39.8µM	i	i	i	i
